Experimental data: PubChem BioAssay (NCATS)
Results filed as inconclusive are left out. A call without a number means that no potency is given here. The source made the active and inactive calls. The call rests on the fitted dose curve; in most records, active means well fitted inhibition curve with a large enough effect; inconclusive means small, poorly fitted or top-dose-only effect; inactive means flat fitted curve, though single readings scatter. Residues, ends and D or L forms follow the SMILES beside them. *: point of attachment. Cbz = O=C(OCc1ccccc1)*

Biological target: Glutathione peroxidase 1 (Homo sapiens) (UniProt P07203)
Test: Primary qHTS Assay for Inhibitors of Recombinant Selenoprotein Glutathione Peroxidase 1 (GPX1) (AID 1845191)
Details: recombinant GPX1, GR-coupled NADPH fluorescence, 15 min; series mostly up to 48.8 µM; activity, negative = inhibition: at the top concentration
Outline: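 GR-coupled readout: NADPH consumption tracked by fluorescence, ex 340/em 450 nm, at t=0 and after 15 min at RT. Final mix 10 nM GPX1, 1 mM GSH, 0.5 mM CHP, 0.5 mM NADPH, 100 nM GR, 0.01% BSA, following 30 min enzyme–compound preincubation.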
Further: nearly all actives have a fitted effect of over 65% in size.

Sequence of Glutathione peroxidase 1 (Homo sapiens) (P07203 whole entry, looked up): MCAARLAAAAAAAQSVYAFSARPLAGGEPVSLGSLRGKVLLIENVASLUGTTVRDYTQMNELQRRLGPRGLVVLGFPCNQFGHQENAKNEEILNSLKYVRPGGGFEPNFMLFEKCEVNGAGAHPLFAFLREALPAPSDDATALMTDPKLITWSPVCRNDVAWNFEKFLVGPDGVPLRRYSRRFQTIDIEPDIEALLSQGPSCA

Row | SMILES | activity, negative = inhibition | outcome | Potency
1 | c1ccc(C(NCc2cccnc2)(c2ccccc2)c2ccccc2)cc1 | -14.5% (inactive) |  | 
2 | CC(=O)NNC(=O)N1Cc2ccccc2Oc2ccc(Cl)cc21 | 0.549% (inactive) |  | 
3 | CCCCS(=N)(=O)CC[C@H](N)C(=O)O (stereo partly specified) |  | inactive | 
4 | N=C(N)SCCN |  | inactive | 
5 | Oc1ccc(/C=C/c2ccc(/C=C/c3ccc(O)cc3)c(Br)c2)cc1 |  | inactive | 
6 | CC(N)=NCCCC[C@@H](N)C(=O)O | -22.7% (inactive) |  | 
7 | NC1CCN(O)C1=O (stereo unspecified) |  | inactive | 
8 | COc1ccc2c(c1)CCC1C2CC[C@@]2(C)C1CC[C@@H]2NCCCCCCN1C(=O)C=CC1=O (stereo partly specified) | 3.07% (inactive) |  | 
9 | Oc1cc(O)c2c(c1)O[C@H](c1ccc(O)c(O)c1)[C@@H](O)C2 | 1.78% (inactive) |  | 
10 | CCCC(=O)NCCc1c2n(c3ccc(OC)cc13)CCCc1ccccc1-2 |  | inactive | 
11 | O=c1cc(O)cc(/C=C/c2ccc(O)c(O)c2)o1 |  | inactive | 
12 | CC1C(=O)N(C)C(=O)c2nc[nH]c21 (stereo unspecified) | -34.5% (inactive) |  | 
13 | O=C(O)c1cccnc1C(=O)O | -16.9% (inactive) |  | 
14 | Cc1nc2c(OCc3ccccc3)cccn2c1CC#N | 1.77% (inactive) |  | 
15 | Nc1ncnc2c1nc(Br)n2C1OC2COP(=O)(O)O[C@@H]2C1O (stereo partly specified) | -12% (inactive) |  | 
16 | Cc1ccccc1/C=C/C1=NCCN1 |  | inactive | 
17 | COc1cc(CC(=O)O)ccc1O |  | inactive | 
18 | CC1CCN(CC[C@H]2CCCN2S(=O)(=O)c2cccc(O)c2)CC1 | -19.7% (inactive) |  | 
19 | CCCCCCCCCCC(C)(C)C(=O)Nc1c(OC)cc(OC)cc1OC |  | inactive | 

Row | SMILES | activity, negative = inhibition | outcome | Potency
20 | O=c1ccc2c(OCCCCc3ccccc3)c3ccoc3cc2o1 |  | inactive | 
21 | Nc1nc2c(cnn2CCc2ccccc2)c2nc(-c3ccco3)nn12 | 2.08% (inactive) |  | 
22 | CCN(c1nc(N)c(C(=O)N=C(N)N)nc1Cl)C(C)C | -4.83% (inactive) |  | 
23 | c1ccc(CN2CCC3(CCCc4ccccc43)CC2)cc1 | 1.07% (inactive) |  | 
24 | CC(C)[C@H](NC(=O)OCc1ccccc1)C(=O)N[C@H](C=O)Cc1ccccc1 (Cbz-Val-Phe-aldehyde) | -3.52% (inactive) |  | 
25 | COc1ccc2c(c1)c(CC(=O)O)c(C)n2Cc1ccc(Cl)cc1 |  | inactive | 
26 | CCCCOC(=O)NS(=O)(=O)c1sc(CC(C)C)cc1-c1ccc(Cn2c(CC)nc3c(C)cc(C)nc32)cc1 |  | inactive | 
27 | CCCCCCCCCC(=O)NC(CN1CCOCC1)[C@H](O)c1ccccc1 (stereo partly specified) |  | inactive | 
28 | CC(N)=O | 3.68% (inactive) |  | 
29 | O[Si](CCCN1CCCCC1)(c1ccc(F)cc1)C1CCCCC1 (stereo unspecified) | 4.16% (inactive) |  | 
30 | CNCCc1cnc(CCC(c2ccccc2)c2ccccc2)[nH]1 |  | inactive | 
31 | Nc1ccc(CCNc2ncnc3c2ncn3C2OC(CO)C(O)C2O)cc1 (stereo unspecified) | -6.02% (inactive) |  | 
32 | CC[C@@H]1Cc2cc(O)ccc2C2=C1c1ccc(O)cc1C[C@H]2CC |  | inactive | 
33 | C=CC1(C)CC(=O)C2(O)C(C)(O1)C(OC(C)=O)C(O)C1C(C)(C)CCC(O)C12C (stereo unspecified) | -19.1% (inactive) |  | 
34 | N[C@@H](CCC(=O)N[C@H](CSN=O)C(=O)NCC(=O)O)C(=O)O | -28.8% (inactive) |  | 
35 | Cc1nc(N=Nc2ccc(C(=O)O)cc2)c(COP(=O)(O)O)c(C=O)c1O |  | inactive | 
36 | NC1(C(=O)O)CCCCC1 |  | inactive | 
37 | NC[C@@H]1O[C@H](c2ccccc2)Cc2c1ccc(O)c2O | -9.87% (inactive) |  | 
38 | CC(=O)O[C@H]1CC2(C)[C@@H](C[C@@H](O)[C@H]3[C@@]4(C)CC[C@@H](O)[C@@H](C)[C@@H]4CC[C@@]32C)C1=C(CCC=C(C)C)C(=O)O (stereo partly specified) |  |  | inactive

Biological target: Phospholipid hydroperoxide glutathione peroxidase GPX4 (Homo sapiens) (UniProt P36969)
Test: Primary qHTS Assay for Inhibitors of Recombinant Selenoprotein Glutathione Peroxidase 4 (GPX4) (AID 1845192)
Details: recombinant GPX4, GR-coupled NADPH fluorescence, 15 min; series mostly up to 50 µM; activity change, negative = inhibition: at the top concentration
Outline: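 Steps: GPX4 plus compound, 30 min RT; add GR/GSH/NADPH master mix; start with cumene hydroperoxide; read 340/450 nm fluorescence at 0 and 15 min. Finals were 200 nM GPX4, 1 mM GSH, 0.5 mM CHP, 0.5 mM NADPH, 100 nM GR.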

Sequence of Phospholipid hydroperoxide glutathione peroxidase GPX4 (Homo sapiens) (P36969 whole entry, looked up): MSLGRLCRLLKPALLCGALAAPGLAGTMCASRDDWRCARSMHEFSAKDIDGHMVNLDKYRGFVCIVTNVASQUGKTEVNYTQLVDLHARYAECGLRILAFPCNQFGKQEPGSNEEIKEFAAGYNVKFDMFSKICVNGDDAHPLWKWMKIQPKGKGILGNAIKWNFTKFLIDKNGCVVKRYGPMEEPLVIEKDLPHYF

Row | SMILES | activity change, negative = inhibition | outcome
39 | c1ccc(C(NCc2cccnc2)(c2ccccc2)c2ccccc2)cc1 | -11.5% (inactive) | 
40 | CC(=O)NNC(=O)N1Cc2ccccc2Oc2ccc(Cl)cc21 |  | inactive
41 | CCCCS(=N)(=O)CC[C@H](N)C(=O)O (stereo partly specified) |  | inactive
42 | N=C(N)SCCN |  | inactive
43 | Oc1ccc(/C=C/c2ccc(/C=C/c3ccc(O)cc3)c(Br)c2)cc1 |  | inactive
44 | CC(N)=NCCCC[C@@H](N)C(=O)O | -13% (inactive) | 
45 | NC1CCN(O)C1=O (stereo unspecified) |  | inactive
46 | COc1ccc2c(c1)CCC1C2CC[C@@]2(C)C1CC[C@@H]2NCCCCCCN1C(=O)C=CC1=O (stereo partly specified) |  | inactive
47 | Oc1cc(O)c2c(c1)O[C@H](c1ccc(O)c(O)c1)[C@@H](O)C2 |  | inactive
48 | CCCC(=O)NCCc1c2n(c3ccc(OC)cc13)CCCc1ccccc1-2 | -3.39% (inactive) | 
49 | O=c1cc(O)cc(/C=C/c2ccc(O)c(O)c2)o1 |  | inactive
50 | CC1C(=O)N(C)C(=O)c2nc[nH]c21 (stereo unspecified) | -15.1% (inactive) | 
51 | O=C(O)c1cccnc1C(=O)O | -0.293% (inactive) | 
52 | Cc1nc2c(OCc3ccccc3)cccn2c1CC#N | 3.17% (inactive) | 
53 | Nc1ncnc2c1nc(Br)n2C1OC2COP(=O)(O)O[C@@H]2C1O (stereo partly specified) | -5.96% (inactive) | 
54 | Cc1ccccc1/C=C/C1=NCCN1 | 3.82% (inactive) | 
55 | COc1cc(CC(=O)O)ccc1O |  | inactive
56 | CC1CCN(CC[C@H]2CCCN2S(=O)(=O)c2cccc(O)c2)CC1 | -2.21% (inactive) | 
57 | CCCCCCCCCCC(C)(C)C(=O)Nc1c(OC)cc(OC)cc1OC |  | inactive

Row | SMILES | activity change, negative = inhibition | outcome
58 | O=c1ccc2c(OCCCCc3ccccc3)c3ccoc3cc2o1 |  | inactive
59 | Nc1nc2c(cnn2CCc2ccccc2)c2nc(-c3ccco3)nn12 |  | inactive
60 | CCN(c1nc(N)c(C(=O)N=C(N)N)nc1Cl)C(C)C | 0.853% (inactive) | 
61 | c1ccc(CN2CCC3(CCCc4ccccc43)CC2)cc1 |  | inactive
62 | CC(C)[C@H](NC(=O)OCc1ccccc1)C(=O)N[C@H](C=O)Cc1ccccc1 (Cbz-Val-Phe-aldehyde) |  | inactive
63 | COc1ccc2c(c1)c(CC(=O)O)c(C)n2Cc1ccc(Cl)cc1 |  | inactive
64 | CCCCOC(=O)NS(=O)(=O)c1sc(CC(C)C)cc1-c1ccc(Cn2c(CC)nc3c(C)cc(C)nc32)cc1 |  | inactive
65 | CCCCCCCCCC(=O)NC(CN1CCOCC1)[C@H](O)c1ccccc1 (stereo partly specified) |  | inactive
66 | CC(N)=O |  | inactive
67 | O[Si](CCCN1CCCCC1)(c1ccc(F)cc1)C1CCCCC1 (stereo unspecified) |  | inactive
68 | CNCCc1cnc(CCC(c2ccccc2)c2ccccc2)[nH]1 | 2.23% (inactive) | 
69 | Nc1ccc(CCNc2ncnc3c2ncn3C2OC(CO)C(O)C2O)cc1 (stereo unspecified) | 0.684% (inactive) | 
70 | CC[C@@H]1Cc2cc(O)ccc2C2=C1c1ccc(O)cc1C[C@H]2CC | -6.29% (inactive) | 
71 | C=CC1(C)CC(=O)C2(O)C(C)(O1)C(OC(C)=O)C(O)C1C(C)(C)CCC(O)C12C (stereo unspecified) | -9.49% (inactive) | 
72 | N[C@@H](CCC(=O)N[C@H](CSN=O)C(=O)NCC(=O)O)C(=O)O | -17.4% (inactive) | 
73 | Cc1nc(N=Nc2ccc(C(=O)O)cc2)c(COP(=O)(O)O)c(C=O)c1O |  | inactive
74 | NC1(C(=O)O)CCCCC1 |  | inactive
75 | NC[C@@H]1O[C@H](c2ccccc2)Cc2c1ccc(O)c2O | 0.21% (inactive) | 
76 | CC(=O)O[C@H]1CC2(C)[C@@H](C[C@@H](O)[C@H]3[C@@]4(C)CC[C@@H](O)[C@@H](C)[C@@H]4CC[C@@]32C)C1=C(CCC=C(C)C)C(=O)O (stereo partly specified) |  | inactive
